Holding throughout (assay): NCI-60 one-dose screen, 48 h (100 = growth as untreated, 0 = no growth, -100 = all killed)
Holding throughout (details): 10 µM unless noted

Experiment [1] concerns T-47D breast.
For experiment [2], the system named is BT-549 breast.
The test system of experiment [3] is MDA-MB-435 melanoma.
The test system of experiment [4] is SW-620 colon.
Experiment [5] concerns MCF7 breast.
Experiment [6] concerns HCT-116 colon.
Experiment [7] relates to HCC-2998 colon.
Experiment [8] has as its system KM12 colon.

The panel holds about 83,000 compounds, 20% with a hit somewhere; the sample as a whole holds those more often.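 Compound tested at a single concentration for 48 hours in 96-well plates; a percent growth value below 10 was scored as active.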 Unmarked numbers belong to inactive results. Activity calls are given as the source filed them.

Take `C=C(CNCCO)[C@@H]1CC[C@]2(CO)CC[C@]3(C)[C@H](CC[C@@H]4[C@@]5(C)CCC(N)C(C)(C)[C@@H]5CC[C@]43C)[C@@H]12` (some centres undefined): the growth was -47.7% (active) in experiment [1]; 65% in experiment [2]; -44% (active) in experiment [3]; 7.71% (active) in experiment [4]; -29.9% (active) in experiment [5]; 7.75% (active) in experiment [6]. Besides, the growth in experiment [7] was -37.2% (active); in experiment [8] it was 25.2%.

For `COC(=O)CC[C@@H]1O[C@@H](c2ccc(F)cc2)[C@@H](O)[C@H]1O`, the growth was 104% in experiment [1]; 105% in experiment [2]; 98.4% in experiment [3]; 101% in experiment [4]; 96% in experiment [5]; 89.3% in experiment [6]. Moreover, the growth in experiment [7] is 99.6%; in experiment [8] it was 99.7%.

Take `COc1cc2c(cc1OCCCCN1CCN(C(=S)SCCC(C#N)(c3ccccc3)c3ccccc3)CC1)N=C[C@@H]1CCCN1C2=O`: the growth in experiment [1] was -13.3% (active); in experiment [2], -91.8% (active); in experiment [3], -17% (active); in experiment [4], -95.6% (active); in experiment [5], -93.4% (active); in experiment [6], -62.1% (active). The figures for the growth in experiment [7] and in experiment [8] were -72.3% (active) and -60.9% (active), respectively.

`COc1ccc(N2CCC(=S)NC2=S)cc1`: the growth in experiment [1] is 102%; in experiment [2], 105%; in experiment [3], 96.3%; in experiment [4], 104%; in experiment [5], 94.6%; in experiment [6] it was 104%. Also, the growth in experiment [7] was 104%; in experiment [8] it was 101%.

In the case of `CCNC(=O)Oc1ccc(/C(=C(/CC)Cc2ccccc2)c2ccc(OCCN3CCCC3)cc2)cc1`, the growth is 68.3% in experiment [1]; 100% in experiment [2]; 102% in experiment [3]; 99.6% in experiment [4]; 35.9% in experiment [5]; 72.1% in experiment [6]. For the same compound, the growth in experiment [7] was 91.3%; in experiment [8], 98%.

Take `c1nc2ccc(-c3cc4ccc5[nH]ncc5c4c4c3CCCC4)cc2[nH]1`: the growth in experiment [1] is 60.3%; in experiment [2], 34.1%; in experiment [3], 21.2%; in experiment [4], 39.4%; in experiment [5] it was 59%; in experiment [6] it was 7.07% (active). The growth in experiment [7] is 75.5%; in experiment [8] it was 30.8%.

In the case of `O=C1c2ccccc2C(=O)C1c1ccc(Br)cc1`, the growth in experiment [1] was 108%; in experiment [2], 101%; in experiment [3], 97.9%; in experiment [4] it was 99.9%; in experiment [5], 87.7%; in experiment [6] it was 92.4%. Also, the growth in experiment [7] is 98%; in experiment [8], 107%.

Turning to `CCN1C(=O)N(CC)C2Nn3c(s/c(=C\c4ccccc4Br)c3=O)=NC21` (centres undefined), the growth was 62.1% in experiment [1]; 19% in experiment [2]; -62.1% (active) in experiment [3]; 17.4% in experiment [4]; 16.7% in experiment [5]; 11.2% in experiment [6]. Besides, the growth was 24.4% in experiment [7] and 7.48% (active) in experiment [8].

As to `C=CC(=O)Nc1ccc(Oc2nccc(Nc3nnc(-c4ccc(C)cc4)s3)n2)cc1`, the growth in experiment [1] is 89.2%; in experiment [2] it was 73.4%; in experiment [3], 0.25% (active); in experiment [4] it was 49.5%; in experiment [5], 80.6%; in experiment [6] it was 94.9%. In addition, the growth in experiment [7] was 110%; in experiment [8] it was 84%.

Take `C=C1C(=O)O[C@H]2[C@H]1CC/C(Cn1cc(CCC)nn1)=C\CC[C@@]1(C)O[C@@H]21`: the growth is -40.1% (active) in experiment [1]; 40.4% in experiment [2]; 36.2% in experiment [3]; -0.143% (active) in experiment [4]; 11.1% in experiment [5]; -55.7% (active) in experiment [6]. The figures for the growth in experiment [7] and in experiment [8] were 73.6% and 81.1%, respectively.

As to `C=C(C)[C@@H]1CCC[C@]2(C(=O)O)CC[C@]3(C)[C@@H](CC[C@@H]4[C@@]5(C)C/C(=C/c6ccncc6)C(=O)C(C)(C)[C@@H]5CC[C@]43C)[C@@H]12`, the growth is 47.5% in experiment [1]; 46.5% in experiment [2]; 19.8% in experiment [3]; 17.5% in experiment [4]; 19.1% in experiment [5]; 4.88% (active) in experiment [6]. The results for the growth in experiment [7] and in experiment [8] were 23.8% and 19.7%, respectively.

As to `CN(CCCNC(=O)Cc1ccc2ccc3cccc4ccc1c2c34)CCCNc1cc(-c2ccc3ccccc3c2)nc2ccccc12`, the growth in experiment [1] was -67% (active); in experiment [2], -4.41% (active); in experiment [3] it was -63.4% (active); in experiment [4] it was -69.4% (active); in experiment [5], -86.2% (active); in experiment [6], -85.4% (active). The growth in experiment [7] was -89.1% (active); in experiment [8] it was -80% (active).

Consider `C/C(Cc1ccc(Cl)cc1)=C(\c1ccc(OCCCN(C)C)cc1)c1ccc(OC(=O)Cc2ccccc2)cc1`, for which the growth in experiment [1] was 71.3%; in experiment [2] it was 117%; in experiment [3], 107%; in experiment [4], 108%; in experiment [5], 57.9%; in experiment [6], 104%. The growth was 107% in experiment [7] and 94.7% in experiment [8].

These data come from PubChem BioAssay (NCI).
